Laboratory results reported in PubChem BioAssay AID1445 (SRMLSC, 2008).
Screen size: about 220,000 compounds; about 910 (0.41%) were called active.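 How the source made its calls: active means primary inhibition above the hit cutoff, then over 50% inhibition at one or more dose response concentrations (cut at about 23% in these data, passing the limit was not always enough); inconclusive means conflicting primary data, or primary hits not chosen for dose response; inactive means low primary inhibition, or under 50% at every dose.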 The sample as a whole holds a higher share of actives than the screen did. Results with a measured potency or affinity are listed apart.

Each molecule was assayed against Aminopeptidase N (Plasmodium falciparum (isolate 3D7)) (UniProt O96935) (assay: malaria alanyl aminopeptidase activity blockers – biochemical, fluorogenic H-Leu-NHMec substrate, 1536-well (AID 1445;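 further: plate controls were DMSO full reaction for no effect and no enzyme background for full effect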)). Conditions: recombinant M1AAP, H-Leu-NHMec fluorogenic kinetic assay; at 30 µM, hits give high values unless noted.
Chain of Aminopeptidase N (Plasmodium falciparum (isolate 3D7)) (O96935 whole entry, looked up): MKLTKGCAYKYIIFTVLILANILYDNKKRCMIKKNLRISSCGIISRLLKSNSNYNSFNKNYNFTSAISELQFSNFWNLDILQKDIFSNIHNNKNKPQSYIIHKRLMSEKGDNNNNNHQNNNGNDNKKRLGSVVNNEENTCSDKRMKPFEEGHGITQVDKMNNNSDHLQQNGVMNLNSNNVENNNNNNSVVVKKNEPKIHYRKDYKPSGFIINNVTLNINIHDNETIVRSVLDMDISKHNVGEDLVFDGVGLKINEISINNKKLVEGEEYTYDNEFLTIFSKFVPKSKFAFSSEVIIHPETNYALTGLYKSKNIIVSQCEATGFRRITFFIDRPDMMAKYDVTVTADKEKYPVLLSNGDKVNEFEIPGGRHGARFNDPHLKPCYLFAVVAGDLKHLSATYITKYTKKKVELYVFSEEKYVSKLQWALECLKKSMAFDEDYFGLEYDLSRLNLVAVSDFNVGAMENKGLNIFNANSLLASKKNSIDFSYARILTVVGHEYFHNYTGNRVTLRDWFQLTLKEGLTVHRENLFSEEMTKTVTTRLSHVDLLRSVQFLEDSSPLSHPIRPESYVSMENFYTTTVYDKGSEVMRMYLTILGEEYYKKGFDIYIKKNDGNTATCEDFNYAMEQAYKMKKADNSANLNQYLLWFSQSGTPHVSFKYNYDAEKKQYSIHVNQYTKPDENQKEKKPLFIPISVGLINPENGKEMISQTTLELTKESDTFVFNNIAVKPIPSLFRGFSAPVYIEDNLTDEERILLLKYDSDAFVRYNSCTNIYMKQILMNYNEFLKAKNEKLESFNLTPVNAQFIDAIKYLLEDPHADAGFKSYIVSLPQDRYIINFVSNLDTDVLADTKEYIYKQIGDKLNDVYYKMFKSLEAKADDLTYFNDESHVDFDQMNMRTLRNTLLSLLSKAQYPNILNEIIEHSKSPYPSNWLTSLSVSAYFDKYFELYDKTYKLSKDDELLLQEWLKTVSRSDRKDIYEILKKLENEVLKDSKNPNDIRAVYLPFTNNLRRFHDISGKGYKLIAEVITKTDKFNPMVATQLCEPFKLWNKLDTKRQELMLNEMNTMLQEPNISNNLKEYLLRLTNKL

inhibition, active:
Cc1ccc(NC(=O)N2CCC(C(=O)NCc3ccccc3)CC2)cc1 26.3%, Cc1c(C(=O)OC2CCCC2)[nH]c2c1C(=O)CC(c1ccco1)C2 (stereo not given) 25.6%, CCC(C)Sc1nc2c(c(=O)n1C)SC(C)C2 (stereo not given) 23.5%, COc1ccc(Cn2nnc3c(=O)[nH]c(C(=O)NCCc4ccc(F)cc4)nc32)cc1OC 24.5%, Oc1c(Br)cc2oc3c(c2c1CNCc1ccccc1)CCCC3 33.9%

inhibition, inactive:
COC1=C(Nc2ccccc2OC)C(=O)c2ccccc2C1=O 7.8%, N#CC(=NCc1cccnc1)C1=C(O)c2ccccc2C1=O -2.18%, Cn1nnnc1Sc1ccc([N+](=O)[O-])cc1Cl 4.02%, COc1ccc(C=O)cc1OS(=O)(=O)c1ccc(NC(C)=O)cc1 4.39%, CN(C)c1nc(-c2ccc([N+](=O)[O-])cc2)cs1 4.18%, Nn1c(SCC(=O)NC2CCCCC2)nnc1-c1ccccc1 3.83%, O=C(Cc1ccccc1)Nn1c(-c2ccccc2)nc2ccccc2c1=O 3.49%, CN(CC(=O)Nc1ccccc1C(=O)N1CCCC1)S(=O)(=O)c1ccc(Br)cc1 -0.21%, NC(=O)c1ccc(-n2nnnc2SCC(=O)Nc2ccc(N3CCOCC3)c(Cl)c2)cc1 -2.55%, NC1=Nc2cccc3cccc1c23 3.4%, O=C(O)c1ccc(N2C(=O)c3[nH]nc(-c4ccccc4)c3C2c2ccccc2)cc1 (stereo not given) 2.78%, O=S(=O)(Nc1ccc(-c2nc3cccnc3s2)cc1)c1ccc(Cl)s1 13.1%, Cc1cc(C)nc(NS(=O)(=O)c2cccs2)c1 -0.13%, CCc1nnc(NC(=O)c2ccc3ccccc3n2)s1 18.2%, O=C(NCc1cccs1)c1nn2cccnc2c1Cl 12.7%, O=S(=O)(c1ccccc1)c1nc(NCc2ccccc2)sc1Cl 3.65%, CC1=C(C(N)=O)C(c2cccs2)NC(=O)N1 (stereo not given) 0.41%, CCO/N=C(/C)c1c(O)cc(C(C)(C)C)n(-c2ccccc2)c1=O 1.22%, NS(=O)(=O)c1ccc(-c2ccc(/C=N/NC(=O)c3ccc([N+](=O)[O-])cc3)o2)cc1 2.02%, CCOc1ccccc1C1C(C(=O)OC)=C(N)OC2=C1C(=O)CCC2 (stereo not given) 3.31%, Fc1ccc(CN2CCSCC2)cc1Br 0.38%, CC(C)CC(NC(=O)OC(C)(C)C)C(=O)NCc1ccccc1 (stereo not given) -0.35%, CCCc1cc(=O)oc2cc(OCC(=O)N(C)C)c(Cl)cc12 -0.86%, CC(C)CCNC(=O)NC(=O)COC(=O)C1=COCCO1 -7.85%, CCCCn1c(SCC(=O)Nc2nccs2)nc2ccccc2c1=O 1.43%, O=C(Nn1c(-c2ccccc2)nc2ccccc2c1=O)C1CCC1 8.13%, CCOC(=O)c1cc(-c2ccc(/C=N\n3cnnc3)o2)ccc1Cl 3.07%, O=Cc1ccc(-c2ccc(C(=O)O)cc2)o1 7.72%, CC(=O)Nc1cccc(C(=O)Nc2ccccc2C(=O)O)c1 -0.69%, CC(=O)Nc1ccc(NC(=O)CSc2nc3nc(-c4cccs4)cc(C(F)(F)F)c3c(=O)[nH]2)cc1 13.8%, Cc1ccc(OCC(=O)NNC(=O)C(=O)NC(C)(C)C)cc1 13.2%, O=C(OCC(=O)N1CCc2ccccc21)c1nc(Cl)ccc1Cl 0.15%, O=C(CSc1nc2c(c(=O)[nH]1)CCC2)Nc1cccc(Cl)c1 1.88%, Cc1cc2nc3c(nc2cc1C)C(O)=C3O 20.8%, CSc1ccc(S(=O)(=O)NC(C)c2ccccc2)cc1 (stereo not given) -2.61%, Cc1cnc(NC(=O)CSc2nnc(C)n2N)s1 2.39%, CC1(CC(=O)N/N=C/c2cc3c(cc2Br)OCO3)OCCO1 9.79%, CCCC(=O)OCC(=O)Nc1ccc2c(c1)OCO2 -0.89%, Cc1ccc(C(=O)c2cc3c(cc2[N+](=O)[O-])OCCO3)cc1 1.34%, CSc1nc(C)cc(C)c1C(N)=O 6.25%, COC(=O)C1=C(N)Oc2cc(C)n(C)c(=O)c2C1c1ccc(Cl)cc1 (stereo not given) -1.12%, COc1ccc(NS(=O)(=O)c2cccc(Cl)c2)cc1S(=O)(=O)N1CCCCC1 1.83%, O=C(CCC1CC(=O)Nc2ccccc21)NCc1ccc(F)cc1 (stereo not given) 5.98%, O=C(CCCN1C(=O)/C(=C/c2ccco2)SC1=S)Nc1cccc(C(=O)O)c1 6.76%, O=C(NN1CCOCC1)c1sc2cccc(F)c2c1Cl 4.71%, Cc1cccc(N2C(=O)CC(N3CCC(c4nc5ccccc5[nH]4)CC3)C2=O)c1 (stereo not given) 3.73%, CC(=O)c1ccc(OCc2cc([N+](=O)[O-])cc3c2OCOC3)cc1 0.98%, O=C1/C(=C/c2ccc(O)c([N+](=O)[O-])c2)SC(=S)N1Cc1ccccc1 10.2%, O=C(O)c1ccccc1Nc1ccc(OC(F)F)cc1 2.47%, COc1ccc(C2/C=C\CN(Cc3ccco3)CC(=O)N2Cc2ccc(F)cc2)cc1 (stereo not given) 4.94%
